40 sequences from the supplement of paper PMC10338343 can be followed below.

± gives the standard deviation.

The subject of the assay is EfPiwi piRISC loaded with L1MC piRNA (26 nt). The assay can be described thus: pre-steady-state target cleavage rate (min^-1); auxiliary factor: 500 nM Ephydatia muelleri Gtsf1; guide: L1MC piRNA 5'p-UAACUAAAUACUAUGCAAGCUGUAGG; MIWI and MILI are mouse PIWI proteins and EfPiwi is from a freshwater sponge; tags in brackets are library labels; higher = faster piRNA-guided slicing of the target. The protocol: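 Cleave-'n-Seq: a library of target RNAs (target site in constant flanks) at […] was incubated with 1 nM active freshwater sponge Ephydatia fluviatilis Piwi piRISC (synthetic 5'-monophosphorylated piRNA guide) with or without 500 nM EmGtsf1 at 33 °C for 1 min to 16 h. Uncleaved targets were sequenced and the pooled three trials fitted to a burst-and-steady-state model to give the pre-steady-state cleavage rate (min^-1). Sequence is the target site only. Fits with R² ≤ 0 are excluded.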
Consider UCCUGCUACAGCUUGCAUAGUAUAAAGUAA, for which the “pre-steady-state target cleavage rate” value is 0.00224 ± 0.0017.
In the case of UCCUGGAUCAGCUUGCAUUGUAUUUAGUAA, the “pre-steady-state target cleavage rate” value was found to be 0.00441 ± 0.0018.
Under UCCUGGAACAGCUUGCAUAGUAUUAGUUA stands 0.00229 ± 0.0021.
For UCCUCCUACAGCUUGCAUUGUAAUUAGUUA, the “pre-steady-state target cleavage rate” value was determined as 0.00753 ± 0.0034.
In the case of UCCUGCAACAGCUUGCAUAGUAUAUAGUUA, the “pre-steady-state target cleavage rate” value worked out at 0.00844 ± 0.0024.
Turning to UCCUGGUACAGCUUCCAUAGUAUUUAGUAA, the “pre-steady-state target cleavage rate” value amounted to 0.00378 ± 0.0022.
UCCUGGUACAGCUUGUCAUAGUAUUUAGUUA: the “pre-steady-state target cleavage rate” value turned out to be 0.00651 ± 0.0024.
Under UCCUGGAAGAGCUUGCAUAGUAUUUAGAAA stands 0.00533 ± 0.002.
As to UCCUGGAUGAGCAUGCAUAGUAUAUAGUUA, the “pre-steady-state target cleavage rate” value worked out at 0.00333 ± 0.0032.
As for UCCUCCUACAGGUUGCAUAGUAUUUAGAAA, the “pre-steady-state target cleavage rate” value came out at 0.00461 ± 0.0014.
UCCUGGAUGUCGAACGUAUCUAUUUAGUAA: the “pre-steady-state target cleavage rate” value was less than 0.0001.
Regarding UCCUCCUACAGGUUGCAUAGUAUUUUCAAA, the “pre-steady-state target cleavage rate” value was 0.00306 ± 0.0021.
For the sequence UCCUCCUACAGCUUGCAUAGUAUUUUGAUA, the “pre-steady-state target cleavage rate” value came out at 0.0044 ± 0.0029.
On to UCCUCCUACAGCUUGCAUACUAUUUAGAAA, for which the “pre-steady-state target cleavage rate” value worked out at 0.00366 ± 0.0019.
As to UCCUGGUACAGCUUGCAAAGUAUUUAGAAA, the “pre-steady-state target cleavage rate” value came out at 0.00656 ± 0.0038.
Under UCCUCCUACAGCUUGCAUAGUAUUUAGAAA stands 0.00581 ± 0.0024; under UCCUGGAUGAGCUUGCAUGGUAUUUAGUUA, 0.0127 ± 0.0045; under UCCUGCUACUGCUUGCAUAGAAUUUAGUUA, 0.00563 ± 0.002.
Under UCCUGGAUGUGGUUGCAUAGUAAUUAGUUA stands 0.00754 ± 0.0039; under UCCUGCUACAGCUUGCAUAGUAUGUAGUUA, 0.00311 ± 0.0014.
With UCCUCCUACAGCUUGCAUAGUAAUUUCAAA, the “pre-steady-state target cleavage rate” value came out at 0.00321 ± 0.0026.
Consider UCCUCCUACAGCUUGCAUUAGUAUUUAGUUA, for which the “pre-steady-state target cleavage rate” value was 0.00479 ± 0.0038.
For the sequence UCCUGGAAGAGCUUGCAUAGAAUUUAGUUA, the “pre-steady-state target cleavage rate” value turned out to be 0.00403 ± 0.0018.
As for UCCUGCUACAGCUUCCAUAGUAUUUUCAAA, the “pre-steady-state target cleavage rate” value amounted to 0.0032 ± 0.0021.
As for UCCUGGUUCAGCUUGCAUAGUAUAUAGUUA, the figure is 0.00607 ± 0.0027; as for UCCUCCUUGUGCUUGCAUAGUAUUUACAAA, 0.00376 ± 0.0032; as for UCCUGGAACAGUUGCAUAGUAUUUAGUUA, 0.0543 ± 0.013.
Turning to UCCUCCUUCAGCUUGCAUAGUAUUUAGUUA, the “pre-steady-state target cleavage rate” value was 0.158 ± 0.041.
For the sequence UCCUCCUACACCUUGCAUAGUAUUUACUUA, the “pre-steady-state target cleavage rate” value is 0.00326 ± 0.0032.
With UCCUCCUACAGCUAGCAUAGUAUUUAGAUA, the “pre-steady-state target cleavage rate” value came out at 0.00495 ± 0.0024.
As for UCCUGGUACAGCCUUGCAUAGUAUUUAGUUA, the figure is 0.0209 ± 0.0073.
Take UCCUGGAACAGCUUGCAUAGUAUUUAGUAUA: the “pre-steady-state target cleavage rate” value came out at 0.00935 ± 0.005.
As for UCCUGCUACAACUUGCAUAGUAUUUAGUUA, the “pre-steady-state target cleavage rate” value is 0.00776 ± 0.0029.
Take UCCUCCUACAGCUUGCAAAGUUUUUAGUUA: the “pre-steady-state target cleavage rate” value was 0.00281 ± 0.0022.
Turning to UCCUCCUAGAGCUUGCAUAGUAUUUACUUA, the “pre-steady-state target cleavage rate” value is 0.00356 ± 0.0033.
On to UCCUGGAUGUGCUUGCAUAGCAUUUAGUUA, for which the “pre-steady-state target cleavage rate” value is 0.00505 ± 0.0018.
For UCCUCCUACAGGUUGCAUAGUAUUUACAAA, the “pre-steady-state target cleavage rate” value was found to be 0.00321 ± 0.0024.
In the case of UCCUGGAUGUCGAACCAUAGUAUUAAGUUA, the “pre-steady-state target cleavage rate” value is less than 0.0001.
UCCUGCUACAGCUUGCAAAGUAUUAAGUUA: the “pre-steady-state target cleavage rate” value is 0.00445 ± 0.0021.
Turning to UCCUGGAUGAGCAUUGCAUAGUAUUUAGUUA, the “pre-steady-state target cleavage rate” value came out at 0.008 ± 0.0029.
